Measured values from PubChem BioAssay (NCI).
This is part of a sample that, as a whole, favours compounds with a hit. Of some 79,000 tested, about 15% had one in any assay. Activity calls are given as the source filed them. No stated cut-off is given here; in the data, active means growth inhibition above about 70%; inactive means the rest.

Assay: NCI Yeast Anticancer Drug Screen. Data for the bub3 strain (AID 167)
Settings: S. cerevisiae bub3 mutant strain, at 50.0 µM, stronger effect = higher value
Description: Growth inhibition of yeast strains with defined genetic alterations is measured as a screen for potential anti-cancer activity. Selected strains with alterations in DNA damage repair or cell cycle control were exposed to compounds and growth inhibition was measured relative to vehicle treated controls. The strain used in this assay is bub3
In the case of O=[N+]([O-])c1ccc(P2(=O)Nc3ccccc3N2)cc1, the growth inhibition is reported as 0.25% (inactive). With CC1(C)OC2OCCC(N=[N+]=[N-])C2O1 (stereo not given) the growth inhibition was -0.75% (inactive). With O=[N+]([O-])c1ccc2sc3ccccc3c2c1 the growth inhibition was -3.35% (inactive). In the case of ClCCN(CCCl)c1ncnc2c1ncn2Cc1ccccc1, the growth inhibition is reported as -1.95% (inactive). In the case of O=C(Nc1ccccc1F)C(Cl)(Cl)Cl, the growth inhibition is reported as 16.7% (inactive). With Oc1cccc(-c2ccccc2)c1 the growth inhibition was 30.1% (inactive). With O=P(O)(O)c1ccccc1 the growth inhibition was 2.6% (inactive). In the case of O=NN1CCN(N=O)CC1, the growth inhibition is reported as -0.6% (inactive). In the case of CC1OC(O[C@@H]2C=C3CC[C@@H]4[C@H](CC[C@]5(C)[C@@H](c6ccc(=O)oc6)CC[C@]45O)[C@@]3(C)CC2)C(O)C(OC2OC(CO)C(O)C(O)C2O)C1O (stereo not given in full), the growth inhibition is reported as 14.1% (inactive). In the case of NC(Cc1ccccc1)c1nn[nH]n1 (stereo not given), the growth inhibition is reported as -17.4% (inactive). In the case of C[C@]12CC[C@H]3[C@@H](CC[C@H]4N(CCCl)CCC[C@]34C)[C@@H]1CC[C@@H]2O, the growth inhibition is reported as 69.2% (inactive). With [N-]=[N+]=C1C(=O)C2CC3CC1CC2C3 (stereo not given) the growth inhibition was 1.9% (inactive). In the case of CCC1(CCNC(=O)CCl)C(=O)NC(=O)NC1=O, the growth inhibition is reported as 4.55% (inactive). With CC(C)OP(=O)(OCCCO)C(Cl)Cl (stereo not given) the growth inhibition was 3.75% (inactive). With CN1CCc2cc3c(cc2[C@H]1[C@@H]1OC(=O)c2c1ccc1c2OCO1)OCO3 the growth inhibition was -29.1% (inactive). With C[n+]1ccc2ccccc2c1-c1c2ccccc2cc[n+]1C the growth inhibition was 3% (inactive). With O=c1c2ccccc2nc(-c2ccccc2Cl)n1-c1nnc(C(F)(F)F)s1 the growth inhibition was -13.2% (inactive). For C=[CH][Sn]([CH]=C)([c]1ccccc1)[c]1ccccc1, the growth inhibition was -26.8% (inactive). With C[C@]12CC[C@@H]3C4=CC(=O)CC[C@@H]4CC[C@H]3[C@@H]1CC[C@@H]2O the growth inhibition was 4.8% (inactive). In the case of O=[Se](=O)(O)O, the growth inhibition is reported as -12.6% (inactive). With CCCN(C)C(C)(C)C(=O)c1ccccc1 the growth inhibition was -18.9% (inactive). In the case of C/C(=N\N=C(N)N)C(CN(C)C)C(c1ccccc1)c1c(O)c2ccccc2oc1=O (stereo not given), the growth inhibition is reported as -1.5% (inactive). With c1cc2c(cc1NC1=NCCO1)CCC2 the growth inhibition was 8.6% (inactive). For C[C@]12CC[C@@H](O)C[C@H]1[C@@H](O)C[C@@H]1[C@@H]2CC[C@]2(C)C(=O)CC[C@@H]12, the growth inhibition was 25.7% (inactive). With COC(=O)C1=C(O)C(C(=O)OC)C2/C(=[N+](/[O-])O)c3c(cc([N+](=O)[O-])cc3[N+](=O)[O-])C1C2[N+](=O)[O-] (stereo not given) the growth inhibition was 67.8% (inactive). For CNC(=O)c1[nH]cnc1/N=N/N(C)N, the growth inhibition was 89% (active). In the case of CC(=O)Nc1cc([As](=O)(O)O)ccc1O, the growth inhibition is reported as 9.85% (inactive). For C1=CC2C=CC(C=C1)[PH+]2c1ccccc1.[C-]#[O+].[C-]#[O+].[C-]#[O+].[C-]#[O+].[C-]#[O+].[Cr] (stereo not given), the growth inhibition was -2.15% (inactive). In the case of O=P(O)(NCCCl)NCCCl, the growth inhibition is reported as -41.1% (inactive). For Nc1nc(N)c2[nH]c(N)nc2n1, the growth inhibition was 3.45% (inactive). With COc1cc(C=C2C(=O)NC(=S)NC2=O)cc(OC)c1OC the growth inhibition was -1.35% (inactive). For O=C(O)C(Cl)Cl, the growth inhibition was -1.6% (inactive). For CC(=O)O[C@H]1C(=O)[C@@]2(C)[C@H]([C@H](OC(=O)c3ccccc3)[C@@]3(O)C[C@H](O)C(C)=C1C3(C)C)[C@]1(OC(C)=O)CO[C@@H]1C[C@@H]2O, the growth inhibition was 12.5% (inactive). For CCCOP1(=O)C=C(C)C(Cl)=C(C)C1 (stereo not given), the growth inhibition was -14.7% (inactive). In the case of CC(C)=CCC/C(C)=N\N=C(N)N, the growth inhibition is reported as -2.8% (inactive). In the case of Cc1ccc(S(=O)(=O)OC2CN3CCC2CC3)cc1 (stereo not given), the growth inhibition is reported as 38.4% (inactive). In the case of O=C(O)CP(=S)(S)c1ccccc1 (stereo not given), the growth inhibition is reported as -27.8% (inactive). With NC1CC(O)C(O)CC1c1ccc2c(c1)OCO2 (stereo not given) the growth inhibition was 6.9% (inactive). In the case of COc1ccccc1-n1c(C)nc2ccccc2c1=O, the growth inhibition is reported as 19.7% (inactive). With COC1OCC(N=[N+]=[N-])C(OC)C1O (stereo not given) the growth inhibition was 5.65% (inactive).
